Here are results for 16 compounds from PubChem BioAssay.

Each structure is given as a SMILES string.

Assay [1] has as its system Human papillomavirus type 1a protein E7 (residues 44-93). Briefly: small molecules binding HPV E7 44-93 – biochemical, small-molecule microarray, residues 44-93, 635 nm fluorescence, primary screen (AID 1108).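 Note: E7 fragment applied at 1 µg/mL in TBST for 1 h at 4 C; score combines spot fluorescence with its signal to noise ratio.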 Particulars: fluorescence 635 nm, higher = more signal.
A short description of assay [2]: hepatitis C replication reporter changes, two-sided – Huh7 cells, luciferase reporter, HCV replication inhibitor project, primary screen (AID 1109).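 Note: huh7 hepatoma cells harbouring a luciferase neomycin HCV replicon reporter; luciferase luminescence as measure of HCV replicon replication; test concentration not given here.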 The following applies: Huh7 HCV replicon luciferase reporter, 48 h; higher = more signal. Background: A reporter such as luciferase makes a cellular process visible.
For assay [3], the target named is Left-right determination factor 2 (Homo sapiens) (UniProt O00292). Nature of the assay: small molecules binding LEFTY2 protein – biochemical, small-molecule microarray, 635 nm fluorescence scan, primary screen (AID 1110). Particulars: higher = more signal.
Sequence of Left-right determination factor 2 (Homo sapiens) (O00292 whole entry, looked up): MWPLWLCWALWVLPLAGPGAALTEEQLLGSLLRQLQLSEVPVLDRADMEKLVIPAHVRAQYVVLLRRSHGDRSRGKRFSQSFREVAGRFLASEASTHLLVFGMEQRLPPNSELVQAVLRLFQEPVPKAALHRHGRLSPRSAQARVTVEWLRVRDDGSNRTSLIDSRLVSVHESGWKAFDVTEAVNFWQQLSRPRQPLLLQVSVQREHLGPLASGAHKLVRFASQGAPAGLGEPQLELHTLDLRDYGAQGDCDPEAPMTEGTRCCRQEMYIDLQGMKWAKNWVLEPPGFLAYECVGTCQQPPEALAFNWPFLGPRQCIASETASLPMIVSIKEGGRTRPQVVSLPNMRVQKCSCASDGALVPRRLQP
In assay [4] the target is Calmodulin-1 (Homo sapiens) (UniProt P0DP23). Briefly: small molecules binding calmodulin-1 with EGTA – biochemical, small-molecule microarray, Cy5-labelled CALM1, profiling panel (AID 1111).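 Note: labelled calmodulin applied in Tris saline Tween buffer holding calcium plus EGTA and DTT.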 Particulars: Cy5-CALM1 binding fluorescence, higher = more signal.
The target is the same in assay [5]. Briefly: small molecules binding Ca-loaded calmodulin-1 – biochemical, small-molecule microarray, Cy5-labelled CALM1, plus calcium, artefact control for SMM control-protein annotation, profiling panel (AID 1112).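 Note: score merges spot fluorescence with signal to noise from triplicate slides.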 Particulars: Cy5-CALM1 binding fluorescence, higher = more signal.
Assay [6] is described as follows: probe aWnt5a binding to arrayed compounds – biochemical, biotinylated probe, 635/667 nm fluorescence, primary screen (AID 1113).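 Note: score merges 667 nm fluorescence intensity with signal-to-noise per printed feature.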 The following applies: small-molecule microarray, higher = more signal.
Assay [7] is described as follows: probe aShh binding to arrayed compounds – biochemical, biotinylated probe, 635/667 nm fluorescence, primary screen (AID 1114).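 Note: probe is biotin-labelled aShh protein from a stem cell growth factor screen; measures binding of labelled protein to compounds printed on the slide; score merges feature fluorescence at 667 nm with signal-to-noise.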 Particulars: small-molecule microarray, higher = more signal.
The nature of assay [8]: probe aNog binding to arrayed compounds – biochemical, biotinylated probe, 635/667 nm fluorescence, primary screen (AID 1115).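 Note: probe is biotinylated aNog protein used at 0.15 µg/mL for 1 h at 4 C; z-score combines 667 nm fluorescence of each spot with its signal to noise.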 The following applies: small-molecule microarray, higher = more signal.
For assay [9], the target named is Torsin-1A-interacting protein 1 (Homo sapiens) (UniProt Q5JTV8). Nature of the assay: compound microarray binding of lysate hLAP1 – cell lysate, small-molecule microarray, COS7 lysate, 635/667 nm fluorescence, primary screen (AID 1116). The following applies: 635 nm fluorescence, higher = more signal.
Sequence of Torsin-1A-interacting protein 1 (Homo sapiens) (Q5JTV8 whole entry, looked up): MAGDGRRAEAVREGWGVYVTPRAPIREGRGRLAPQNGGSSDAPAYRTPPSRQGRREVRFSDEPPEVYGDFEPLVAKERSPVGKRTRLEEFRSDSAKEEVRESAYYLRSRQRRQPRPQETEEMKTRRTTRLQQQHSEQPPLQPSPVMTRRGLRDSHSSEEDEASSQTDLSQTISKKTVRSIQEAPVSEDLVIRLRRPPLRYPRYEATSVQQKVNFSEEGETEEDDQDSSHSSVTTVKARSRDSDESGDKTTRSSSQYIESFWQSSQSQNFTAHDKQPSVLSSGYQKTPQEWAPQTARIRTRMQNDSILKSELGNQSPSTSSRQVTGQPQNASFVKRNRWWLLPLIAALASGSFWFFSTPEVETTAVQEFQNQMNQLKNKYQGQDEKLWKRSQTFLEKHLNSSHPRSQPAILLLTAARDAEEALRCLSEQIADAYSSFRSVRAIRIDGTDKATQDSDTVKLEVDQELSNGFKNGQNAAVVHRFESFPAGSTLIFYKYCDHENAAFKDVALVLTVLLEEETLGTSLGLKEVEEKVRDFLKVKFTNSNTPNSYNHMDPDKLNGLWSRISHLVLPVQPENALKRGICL
The target of assay [10] is Alpha-bungarotoxin (Bungarus multicinctus) (UniProt P60615). Nature of the assay: compounds binding labelled alpha-BTX control protein – biochemical, small-molecule microarray, Alexa647 label, 635/667 nm fluorescence, artefact control for SMM control protein annotation, profiling panel (AID 1117). The following applies: alpha-BTX-A647 binding fluorescence, higher = more signal.
Sequence of Alpha-bungarotoxin (Bungarus multicinctus) (P60615 whole entry, looked up): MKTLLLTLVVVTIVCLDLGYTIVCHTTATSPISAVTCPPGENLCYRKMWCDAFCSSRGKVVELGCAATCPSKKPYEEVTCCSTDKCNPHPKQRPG

Regarding `COc1cc(Br)cc(C(O)C2C=CC3C(=O)N(C)C(=O)C3N2N2CCCCC2)c1OC` (stereo not given), the composite z-score in assay [1] was 0.207; in assay [3] it was -1.31; in assay [4] it was -0.104; in [5], 0.315; in [6], -0.0735; in assay [7] it was 0.304. In addition, the results for the composite z-score in assay [8], in [9] and in assay [10] were 0.69, 1.09 and -0.251, respectively. For the same compound, in assay [2], the z-score was -0.0024.
As to `CN1C(=O)C2C=CC(C(O)c3ccc([N+](=O)[O-])cc3)N(N3CCCCC3)C2C1=O` (stereo not given), the composite z-score came to 1.33 in assay [1]; 0.169 in assay [3]; 1.42 in assay [4]; 0.0877 in assay [5]; 0.0913 in assay [6]; 0.108 in assay [7]. In addition, the figures for the composite z-score in assay [8], in assay [9] and in [10] were 1.59, -0.0204 and 1.08, respectively. Moreover, in assay [2], the z-score came to 0.702.
On to `NC(=O)NCC#Cc1ccc2c(c1)[C@]1(C(=O)N2)[C@H](C(N)=O)[C@H]2C(=O)O[C@H](c3ccccc3)[C@H](c3ccccc3)N2[C@@H]1c1ccc(O)cc1`, for which the composite z-score in assay [1] was 0.502; in assay [3], -1.13; in assay [4], 0.721; in assay [5] it was 0.562; in assay [6], 0.726; in assay [7], 0.42. In addition, the values for the composite z-score in assay [8], in assay [9] and in assay [10] were 2.39, 3.44 and 2.12, respectively. Besides, the z-score in [2] was found to be 0.408.
On to `CCC[C@@H]1C[C@@]1(CCC)[C@@H](NS(=O)(=O)c1cccc2cccnc12)c1ccc(Cl)cc1`, for which the composite z-score in assay [1] was 1.23; in [3], -0.385; in assay [4], 0.976; in assay [5], 1.28; in assay [6] it was 0.0839; in assay [7], 0.426. The composite z-score came out at 1.1 in assay [8], 0.731 in assay [9] and 0.6 in assay [10]. Further, the z-score in assay [2] was -1.38.
Consider `CC(C)C[C@@H]1NC(=O)[C@@H]2C[C@H](C(=O)NCc3ccc(F)cc3)[C@H](c3cccc(OCCO)c3)N2C1=O`, for which the composite z-score in assay [1] is 0.0179; in [3], 0.0533; in assay [4], 0.217; in [5], 0.0115; in [6], -0.31; in assay [7] it was 0.147. In addition, the values for the composite z-score in [8], in assay [9] and in assay [10] were -0.0315, 0.172 and -0.41, respectively. In [2], this compound gave a z-score of -0.992.
On to `CC(C)N1C(=O)[C@@]2(Cc3ccccc31)c1ccccc1C(=O)N(Cc1ccccc1Cl)[C@H]2c1ccc(CO)cc1`, for which the composite z-score was -0.469 in [1]; -0.893 in assay [3]; -0.493 in assay [4]; -0.805 in [5]; -0.105 in assay [6]; -0.262 in assay [7]. In addition, the values for the composite z-score in assay [8], in [9] and in assay [10] were -0.179, -1.05 and -0.216, respectively. The compound further yielded a z-score in assay [2] of -0.791.
Take `CCCC[C@@H]1C[C@H]1[C@@H](NC(=O)c1cccs1)c1ccc(-c2ccccc2)cc1`: the composite z-score in assay [1] was 0.495; in assay [3], -0.0554; in assay [4] it was 0.362; in assay [5], 0.295; in [6], -0.0704; in assay [7] it was -0.138. Further, the composite z-score is 0.103 in assay [8], 0.254 in assay [9] and -0.474 in assay [10]. This compound also showed a z-score in [2] of -2.05.
On to `CCC(CC)C(O)C1C=CC2C(=O)NC(=O)C2N1Nc1ccc(Cl)cc1Cl` (stereo not given), for which the composite z-score in assay [1] was 0.672; in assay [3], -0.46; in [4] it was 1.93; in [5], 1.15; in [6], -0.12; in assay [7], 0.234. Moreover, the values for the composite z-score in assay [8], in [9] and in assay [10] were -0.452, 0.247 and 1.05, respectively. The compound further showed a z-score in assay [2] of -0.759.
In the case of `COC(=O)[C@@]1(Cc2ccc(OC)cc2)[C@H]2c3cc(C(=O)N(C)C)n(Cc4ccccn4)c3C[C@H]2CN1C(=O)c1ccccc1`, the composite z-score in assay [1] is -0.0851; in assay [3] it was -0.479; in assay [4], 2.86; in assay [5], 1.41; in assay [6] it was 0.0859; in assay [7], 0.645. Besides, the composite z-score in [8] amounted to 1.86; in assay [9] it was 3.05; in assay [10], 1.13. The same compound displayed a z-score in assay [2] of -0.741.
For the compound `O=C1C[C@]2(c3ccc([N+](=O)[O-])cc3)C(=O)N(CC(F)(F)F)c3cc(CO)ccc3[C@H]2N1C1CCCCC1`, the composite z-score was -0.83 in assay [1]; -1.34 in assay [3]; -0.74 in assay [4]; -0.624 in assay [5]; -0.103 in assay [6]; -0.221 in [7]. In addition, the composite z-score in [8] was -0.495; in assay [9] it was -0.555; in [10], -0.605. Also, the z-score in assay [2] amounted to 0.909.
For the compound `O=C1N(Cc2ccccc2)c2ccccc2[C@@H]2OC(c3ccc(OCCCO)cc3)=N[C@]12CCS(=O)(=O)c1ccccc1`, the composite z-score in assay [1] was 1.38; in [3], 0.274; in assay [4] it was 1.61; in assay [5] it was 0.246; in assay [6], 0.0279; in assay [7], -0.0575. Besides, the composite z-score is -0.807 in assay [8], 0.655 in [9] and 1.48 in assay [10]. In assay [2], this compound had a z-score of -1.38.
Consider `COc1ccc(C#Cc2ccc3c(c2)[C@]2(C(=O)N3)[C@H](C(=O)NC[C@H](O)c3ccccc3)[C@H]3C(=O)O[C@H](c4ccccc4)[C@H](c4ccccc4)N3[C@@H]2c2ccc(O)cc2)cc1`, for which the composite z-score in [1] is 1.43; in assay [3], 0.559; in assay [4] it was 1.04; in assay [5], -0.064; in assay [6], 0.0952; in assay [7] it was 0.0723. Further, the composite z-score was 0.277 in [8], 1.06 in assay [9] and 1.72 in assay [10]. The compound also registered a z-score in assay [2] of -1.38.
Regarding `CN(C)CCCCCCNC(=O)[C@H]1C[C@H]2C(=O)N[C@@H](CCCCN)C(=O)N2[C@H]1c1cccc(OCCO)c1`, the composite z-score in [1] came to 1.56; in [3], 1.71; in assay [4], 1.99; in assay [5] it was 1.16; in [6], 1.06; in assay [7], 2.92. The composite z-score was 3.26 in assay [8], 4.54 in assay [9] and 2.52 in [10]. The compound also yielded a z-score in assay [2] of 0.386.
On to `COc1ccc([Si](C)(C)[C@@H]2[C@@H](CC(=O)N3CCC[C@H]3CO)O[C@]3(C(=O)N(c4ccccc4)c4ccccc43)[C@H]2C)cc1`, for which the composite z-score in assay [1] is 1.36; in assay [3] it was 0.751; in assay [4] it was 0.528; in [5], -0.143; in [6], -0.124; in [7] it was 0.0328. In addition, the composite z-score was -0.0047 in assay [8], 0.691 in assay [9] and 1.09 in assay [10]. The z-score in assay [2] was -0.417.
As for `COCCOC(=O)N1C(=O)[C@@]2(c3cc(C#CCC(C(=O)OC)C(=O)OC)ccc31)[C@H](C(=O)Nc1nc3ccccc3s1)[C@H]1C(=O)O[C@H](c3ccccc3)[C@H](c3ccccc3)N1[C@@H]2c1ccccc1OCCO`, the composite z-score was 0.142 in [1]; 0.6 in assay [3]; 1.69 in [4]; 0.72 in assay [5]; -0.0445 in [6]; 0.151 in [7]. The composite z-score is 0.106 in [8], 0.886 in [9] and 2.2 in assay [10]. In assay [2], this compound gave a z-score of -1.52.
As to `O=C(NC1CC1)[C@@H]1c2ccccc2C(=O)N(Cc2ccccc2Cl)[C@H]1c1ccc(CO)cc1`, the composite z-score in [1] is 0.791; in [3], 0.697; in assay [4] it was 1.08; in assay [5], 0.287; in assay [6], -0.0765; in assay [7], -0.138. The composite z-score in assay [8] came to 0.233; in assay [9], 1.46; in [10] it was 0.759. Also, in [2], the z-score is -2.09.
